From PubChem BioAssay (NCATS)
Records with an inconclusive call do not appear. Active and inactive are the calls of the source. Unless noted, calls follow the shape of the dose curve; as a rule, active = well fitted curve in the direction sought with a large enough effect; inconclusive = small, poorly fitted or top-dose-only effect, or another doubt; inactive = no such curve, though single readings can be large; an effect the other way counts as inactive or inconclusive.

Key:
[1] = Cell Viability - LYMP1-002 - Assay at 16 hr (AID 948)
Summary of the method: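 ATP luminescence (CellTiter-Glo) was measured after 16 hr compound exposure at 37 C of 2500 lymphoblastoid LYMP1-002 cells per well. Concentration-response curves were fitted with the Hill equation to give AC50.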

[2] = MultiTox-Fluor Cytotoxicity Assay - LYMP1-002 - Live Cells (AID 955);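 also: cells exposed to compound for 16 hours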
Summary of the method: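 Cells were seeded at 2500 per well and incubated 5 hr. Compounds were then added for 16 hr at 37 C, followed by MultiTox-Fluor reagent for 60 min at room temperature and fluorescence reading of viable-cell protease signal.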

[3] = MultiTox-Fluor Cytotoxicity Assay - LYMP1-002 - Dead Cells (AID 960);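 also: cells exposed to compound for 16 h at 37 °C; nearly all actives have a fitted effect of over 60% in size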
Summary of the method: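 Cells were plated, rested 5 hr, then treated with compound dilution series for 16 hr at 37 C. After adding substrate reagent and 60 min at room temperature, dead-cell protease fluorescence gave concentration-response curves fitted by the Hill equation.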

[4] = MultiTox-Fluor Cytotoxicity Assay - LYMP1-003 - Dead Cells (AID 961);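 also: cells exposed to compound for 16 h at 37 °C; nearly all actives have a fitted effect of over 70% in size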
Summary of the method: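 Acute toxicity is scored as increased dead-cell protease activity in human lymphoblastoid LYMP1-003 cells after 16 h compound exposure in complete culture medium. Activity is normalized to DMSO basal and 15 uM tetraoctylammonium bromide as full response.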

[5] = MultiTox-Fluor Cytotoxicity Assay - LYMP1-003 - Live Cells (AID 962);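 also: cells exposed to compound for 16 hours at 37 °C; cytotoxic hits lower the live-cell protease signal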
Summary of the method: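 Acute cytotoxicity is scored as a drop in live-cell protease activity in human lymphoblastoid LYMP1-003 cells after 16 hr compound exposure at 37 C. AC50 values come from Hill-equation modelling of concentration-response data.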

[6] = Cell Viability - LYMP1-003 - Assay at 24 hr (AID 963)
Summary of the method: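 Cytotoxicity is scored as a concentration-dependent fall in ATP-linked luciferase signal in human lymphoblastoid LYMP1-003 cells treated 24 hr at 37 C in complete culture medium.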

[7] = Cell Viability - LYMP1-003 - Assay at 40 hr (AID 964); also: series mostly up to about 92 µM; nearly all actives have a fitted effect of over 60% in size
Summary of the method: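 Luminescent ATP signal (CellTiter-Glo) served as the viability read-out after 40 hr compound treatment of human lymphoblastoid LYMP1-003 cells at 37 C. Decreases in ATP were fitted with the Hill equation to give AC50.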

[8] = Cell Viability - LYMP2-004 (AID 966); also: nearly all actives have a fitted effect of over 65% in size
Summary of the method: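 qHTS cytotoxicity: human lymphoblastoid line, 24 hr compound treatment, 37 C, complete medium. Viability read as cellular ATP via luciferase luminescence; tetraoctylammonium bromide served as positive control.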

[9] = Cell Viability - LYMP2-005 (AID 967); also: series mostly up to about 92 µM
Summary of the method: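 LYMP2-005 human lymphoblastoid cells (2500/well) were treated with compounds for 24 h at 37 C. Intracellular ATP was then measured by CellTiter-Glo luminescence after 30 min at room temperature. AC50 values came from Hill-equation fits of qHTS concentration-response data.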

[10] = Cell Viability - LYMP2-009 (AID 968); also: series mostly up to about 92 µM; nearly all actives have a fitted effect of over 55% in size
[11] = Cell Viability - LYMP2-013 (AID 970); also: series mostly up to about 92 µM; nearly all actives have a fitted effect of over 55% in size
Summary of the method: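 Cytotoxicity is scored as a concentration-dependent drop in intracellular ATP in human lymphoblastoid cells after 24 hr compound exposure at 37 C. ATP is quantified by luciferase luminescence, and AC50 values come from Hill-equation modeling.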

[12] = Cell Viability - LYMP2-015 (AID 971); also: nearly all actives have a fitted effect of over 55% in size
Summary of the method: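 Cells are seeded at 2500 per well and incubated 5 hr at 37 C. Compounds are added across a concentration series for 24 hr at 37 C. CellTiter-Glo is added, and luminescence is read after 30 min at room temperature.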

[13] = Cell Viability - LYMP2-017 (AID 972); also: series mostly up to about 92 µM; nearly all actives have a fitted effect of over 55% in size
Summary of the method: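 Cytotoxicity is scored as a concentration-dependent drop in cellular ATP in a human lymphoblastoid line after 24 hr treatment at 37 C. Values are AC50s from Hill-equation modelling.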

[14] = Cell Viability - LYMP2-019 (AID 973); also: nearly all actives have a fitted effect of over 55% in size
Summary of the method: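 Cytotoxicity is scored as a concentration-dependent drop in cellular ATP after cells (2500/well) receive compound for 24 hr at 37 C. Tetraoctylammonium bromide serves as positive control.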

[15] = Cell Viability - LYMP2-021 (AID 974)
Summary of the method: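 Loss of cellular ATP, measured with a luciferase-based CellTiter-Glo readout, serves as the toxicity signal in human lymphoblastoid cells treated for 24 hours at 37 C. Potency is reported as AC50 from a standard Hill model.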

[16] = Cell Viability - LYMP2-025 (AID 976); also: series mostly up to about 92 µM
Summary of the method: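 Acute cytotoxicity is scored as a concentration-dependent fall in intracellular ATP, measured by luciferase luminescence, in human lymphoblastoid LYMP2-025 cells exposed to compound for 24 hours at 37 C. AC50 values come from standard Hill fits.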

[17] = Cell Viability - LYMP2-002 (AID 977);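 also: series mostly up to about 92 µM; compound exposure lasted 24 h at 37 °C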
Summary of the method: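 Human lymphoblastoid cells (2500/well) in complete medium were preincubated 5 hr at 37 C, then exposed to compounds for 24 hr at 37 C. Intracellular ATP was read by CellTiter-Glo luminescence; AC50 came from Hill-equation concentration-response fits.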

[18] = target: Pyruvate kinase (Leishmania mexicana) (UniProt Q27686); assay: qHTS Validation Assay for Activators of Leishmania Mexicana Pyruvate Kinase (AID 959)
Summary of the method: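 Pyruvate kinase activity of E451W LmPYK (0.2 nM) was followed as ATP output after 1 h at room temperature with 0.5 mM PEP and 0.1 mM ADP, detected by PKLight luminescence.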

[19] = target: Pyruvate kinase PKM (Homo sapiens) (UniProt P14618); assay: qHTS Assay for Activators of Human Muscle Pyruvate Kinase (AID 954; active = well fitted curve in the direction sought with a large enough effect, not every such curve was filed as active)
Summary of the method: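 Screening used highly purified human pyruvate kinase M2 under submaximal activity, with PEP at its Km and ADP below Km. After an hour at room temperature, ATP was read by luciferase luminescence.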

Measured: Potency

Chain of Pyruvate kinase PKM (Homo sapiens) (P14618 whole entry, looked up): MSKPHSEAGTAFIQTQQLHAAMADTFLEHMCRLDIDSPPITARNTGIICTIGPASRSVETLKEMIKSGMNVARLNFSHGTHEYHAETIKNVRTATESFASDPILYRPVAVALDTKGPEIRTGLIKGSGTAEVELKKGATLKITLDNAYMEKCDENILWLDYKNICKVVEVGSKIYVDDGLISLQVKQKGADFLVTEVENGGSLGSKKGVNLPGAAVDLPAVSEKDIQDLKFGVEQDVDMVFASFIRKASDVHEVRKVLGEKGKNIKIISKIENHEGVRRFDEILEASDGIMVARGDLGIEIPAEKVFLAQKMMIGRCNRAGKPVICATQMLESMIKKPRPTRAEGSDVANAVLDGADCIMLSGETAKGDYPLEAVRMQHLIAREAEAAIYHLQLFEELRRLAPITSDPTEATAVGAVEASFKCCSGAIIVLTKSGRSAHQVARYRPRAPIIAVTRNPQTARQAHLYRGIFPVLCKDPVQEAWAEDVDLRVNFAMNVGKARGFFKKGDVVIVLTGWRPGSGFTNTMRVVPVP
Chain of Pyruvate kinase (Leishmania mexicana) (Q27686 2-499 E452W): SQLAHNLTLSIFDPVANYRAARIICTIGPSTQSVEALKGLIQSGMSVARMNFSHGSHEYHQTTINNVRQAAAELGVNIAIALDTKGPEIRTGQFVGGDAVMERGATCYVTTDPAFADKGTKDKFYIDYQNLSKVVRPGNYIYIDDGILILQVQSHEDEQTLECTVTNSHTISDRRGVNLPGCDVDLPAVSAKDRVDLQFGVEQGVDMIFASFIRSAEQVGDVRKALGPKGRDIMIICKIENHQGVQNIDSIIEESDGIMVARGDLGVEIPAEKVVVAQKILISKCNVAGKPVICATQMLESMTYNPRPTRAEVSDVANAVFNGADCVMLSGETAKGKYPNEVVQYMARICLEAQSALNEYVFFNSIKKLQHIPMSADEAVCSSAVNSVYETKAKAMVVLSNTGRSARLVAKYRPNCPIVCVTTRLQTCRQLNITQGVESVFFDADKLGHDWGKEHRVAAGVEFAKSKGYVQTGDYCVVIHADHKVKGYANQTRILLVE

CCC1(c2ccccc2)C(=O)NCNC1=O
not listed: [18] | [19]
inactive: all other assays above

O=c1c(-c2ccc(O)cc2)coc2cc(O)cc(O)c12
not listed: [19]
inactive: all other assays above

N[C@@H](Cc1c[nH]c2ccc(O)cc12)C(=O)O
not listed: [18] | [19]
inactive: all other assays above

Cn1c(=O)c2[nH]cnc2n(C)c1=O
not listed: [16] | [18]
inactive: all other assays above

Nc1c2c(nc3ccccc13)CCCC2
not listed: [18] | [19]
inactive: all other assays above

O=c1[nH]cc(F)c(=O)[nH]1
not listed: [7] | [12] | [13] | [18] | [19]
inactive: all other assays above

CC(C)C(=O)Nc1ccc([N+](=O)[O-])c(C(F)(F)F)c1
not listed: [3] | [11] | [14] | [18] | [19]
inactive: all other assays above

CN(Cc1cnc2nc(N)nc(N)c2n1)c1ccc(C(=O)N[C@@H](CCC(=O)O)C(=O)O)cc1
inactive: [19]

NS(=O)(=O)c1cc2c(cc1Cl)NCNS2(=O)=O
not listed: [3] | [18]
inactive: all other assays above

CC(C)NCC(O)c1ccc(O)c(O)c1 (centres undefined)
not listed: [7] | [18] | [19]
inactive: all other assays above

Cc1ccc(-c2cc(C(F)(F)F)nn2-c2ccc(S(N)(=O)=O)cc2)cc1
not listed: [3] | [18] | [19]
inactive: all other assays above
